HP1b binding inh: HP1-beta chromodomain-methylated histone interaction inhibition | P83916 | AlphaScreen HP1-beta / biotin-H3K9me3 peptide binding | Potency, µM (titrated, usually from 114 µM), hits mostly inhibitors | hit rate 0.56% among 390,000 | AID 540317; further: nearly all actives have a fitted effect of over 70% in size
Target sequence (P83916 whole entry, looked up): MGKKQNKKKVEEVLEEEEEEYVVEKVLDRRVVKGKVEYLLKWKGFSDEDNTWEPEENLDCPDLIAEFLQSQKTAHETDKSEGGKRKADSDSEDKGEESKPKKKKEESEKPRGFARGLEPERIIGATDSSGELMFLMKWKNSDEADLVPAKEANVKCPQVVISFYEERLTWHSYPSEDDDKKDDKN
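AlphaScreen: HP1-beta (50 nM) preformed 30 min with biotin-H3(1-18)K9me3 peptide (50 nM) in PBS pH 7.4, 0.01% Tween-20. Compound added for 30 min at RT, then streptavidin donor/nickel chelate acceptor beads (10 ug/mL) for 30 min.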
L3MBTL1 block: inhibitors of human L3MBTL1 | Q9Y468 | AlphaScreen L3MBTL1–H3K9me1 peptide binding | Potency, µM (highest dose often 57.1 µM), most hits filed as inhibitors | hit rate 0.66% among 230,000; further: nearly all actives have a fitted effect of over 60% in size
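L3MBTL1 50 nM + b-AHA-H3(1-15)K9me1 75 nM, 30 min RT; compound added, 30 min RT; streptavidin donor/Ni-chelate acceptor beads 10 ug/mL each final, 30 min RT dark; AlphaScreen read.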
JMJD2A Tudor inh: inhibitors of human JMJD2A Tudor domain; O75164; AlphaScreen JMJD2A-Tudor / H3K4me3 peptide binding; Potency, µM (top dose mostly 114 µM), actives largely listed as inhibitors; hit rate 4.4% among 390,000; further: nearly all actives have a fitted effect of over 50% in size
Sfp PPTase inh: blocks B. subtilis Sfp PPTase activity | Biochemical Sfp PPTase activity, qHTS | hit rate 3.5% among 310,000 | Potency, µM, usual class: inhibitors | AID 1490 | Q9F4F7;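 further: the enzyme is Sfp with the accession as filed and its product quenches rhodamine fluorescence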
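Reaction rates are the 30-min fluorescence difference (ex 525, em 598 nm) in wells containing 15 nM Sfp, 5 uM rhodamine-CoA and 12.5 uM BHQ-2-YbbR at pH 7.6 with 10 mM MgCl2.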
G9a inh: G9a (human) methyltransferase inhibition; hit rate 8.8% among 350,000; G9a H3K9 monomethylation, AlphaScreen, 2 h; Potency, µM (doses to about 102 µM), usual class: inhibitors; AID 504332; Q96KQ7; further: nearly all actives have a fitted effect of over 75% in size
Target sequence (Q96KQ7 913-1193 limits assumed): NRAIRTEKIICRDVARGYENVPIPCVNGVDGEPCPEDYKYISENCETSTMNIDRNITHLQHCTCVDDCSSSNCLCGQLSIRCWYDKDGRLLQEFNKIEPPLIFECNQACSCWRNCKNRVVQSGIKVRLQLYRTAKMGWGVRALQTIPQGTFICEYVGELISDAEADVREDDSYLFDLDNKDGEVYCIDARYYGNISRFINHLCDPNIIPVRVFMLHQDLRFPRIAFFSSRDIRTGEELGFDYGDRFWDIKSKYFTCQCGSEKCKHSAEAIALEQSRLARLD
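Signal arises when biotinylated H3K9 peptide, once monomethylated, bridges streptavidin donor and antibody-captured acceptor beads. Enzyme at 20 nM was preincubated 15 min with test compounds; peptide 500 nM and SAM 20 uM then reacted for 2 h.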
BAZ2B block: blocks human BAZ2B | hit rate 4.4% among 360,000 | Q9UIF8 | AlphaScreen BAZ2B-H3K14Ac peptide displacement | Potency, µM (doses to about 114 µM), actives largely listed as inhibitors | AID 504333; further: nearly all actives have a fitted effect of over 60% in size
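Compounds, titrated to a top concentration of 110 uM, were incubated 30 min at room temperature with preformed BAZ2B/acetyl-K14 H3 peptide complex (50 nM each). Proximity signal was measured by AlphaScreen after 20 min with beads.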
Each line names hits and unclear results; the compound was inactive in the other large screens. This is a sample that favours compounds with a hit; in the whole collection about 12% have one here. The call rests on the fitted dose curve; in most records, active means well fitted curve in the direction sought with a large enough effect; inconclusive means small, poorly fitted or top-dose-only effect, or another doubt; inactive means no such curve, though single readings can be large; an effect the other way counts as inactive or inconclusive.

O=C1/C(=C/c2ccccn2)SC(=S)N1Nc1ncc(C(F)(F)F)cc1Cl	HP1b binding inh inconclusive, JMJD2A Tudor inh 50µM (no result: L3MBTL1 block, Sfp PPTase inh, G9a inh, BAZ2B block)
CCN(C(=O)CSc1nnc(Nc2ccccc2C)s1)C1CCS(=O)(=O)C1 (stereo unspecified)	G9a inh 50µM
COc1ccccc1Nc1sc(C(=O)c2ccc(C)cc2C)c(N)c1S(=O)(=O)c1ccccc1	none (no result: L3MBTL1 block, Sfp PPTase inh)
Cc1ccc(CNc2nc(-c3ccco3)nn2S(C)(=O)=O)cc1	none (no result: L3MBTL1 block, Sfp PPTase inh)
OCCCNC(=S)Nc1ccc2nc(-c3ccccn3)c(-c3ccccn3)nc2c1	none
CC1(C)CNC(=O)c2sc(NC(=O)CN3CCOCC3)nc2C1	JMJD2A Tudor inh 20µM
CCOc1cc(/C=N/Nc2nc(-c3cccc(S(=O)(=O)N4CCCC4)c3)cs2)ccc1O	JMJD2A Tudor inh inconclusive, Sfp PPTase inh inconclusive, G9a inh 35µM, BAZ2B block inconclusive
CN(C)c1ncc2nc(CCc3ccccc3)c(=O)n(-c3ccccc3)c2n1	Sfp PPTase inh inconclusive (no result: HP1b binding inh, L3MBTL1 block, JMJD2A Tudor inh, BAZ2B block)
Cc1ccc(OCCN2C(=O)S/C(=C\c3ccc(C)o3)C2=O)cc1	Sfp PPTase inh 18µM, G9a inh 32µM, BAZ2B block inconclusive
COc1ccc(-c2nc3ccccc3s2)cc1NC(=O)COc1cccc(C)c1	none (no result: L3MBTL1 block, Sfp PPTase inh)
CC(=O)c1cccc(NC(=O)c2c(N3CCCC3=O)c3cc(F)ccc3n2C)c1	G9a inh inconclusive (no result: L3MBTL1 block, Sfp PPTase inh)
O=C1C(Cl)=C(NCc2ccco2)C(=O)c2ccccc21	HP1b binding inh 50µM, JMJD2A Tudor inh inconclusive (no result: L3MBTL1 block, Sfp PPTase inh, G9a inh, BAZ2B block)
Oc1ccc(-c2csc(-c3cccnc3)n2)cc1O	HP1b binding inh 79.4µM, JMJD2A Tudor inh 7.08µM, Sfp PPTase inh inconclusive, BAZ2B block 44.7µM (no result: L3MBTL1 block, G9a inh)
CC1CCN(S(=O)(=O)c2ccc3[nH]cc(C(=O)NCc4ccc(F)cc4)c(=O)c3c2)CC1	none (no result: L3MBTL1 block, Sfp PPTase inh)
Cc1ccc(-c2nn(-c3ccccc3)cc2C(=O)N2CCN(C3CCS(=O)(=O)C3)CC2)cc1 (stereo unspecified)	G9a inh 7.1µM (no result: Sfp PPTase inh)
CCCC(C(=O)NCc1cccc(Cl)c1)N1Cc2ccccc2C1=O (stereo unspecified)	none (no result: L3MBTL1 block, Sfp PPTase inh)
COc1ccc(-n2c(SCc3ccccc3F)nc3c([nH]c4ccccc43)c2=O)cc1	none (no result: L3MBTL1 block, Sfp PPTase inh)
COc1cccc(C2c3c(ncn(-c4ccccc4)c3=N)Oc3ccc4ccccc4c32)c1 (stereo unspecified)	JMJD2A Tudor inh 56µM (no result: HP1b binding inh, L3MBTL1 block, Sfp PPTase inh, G9a inh, BAZ2B block)
CC1(CCc2ccccc2)NC(=S)N(c2ccccc2)N1 (stereo unspecified)	JMJD2A Tudor inh inconclusive, Sfp PPTase inh 45µM, G9a inh 10µM, BAZ2B block 50µM
CC12C=C(/C=C/C=C/c3ccco3)C(C)(C1)C(/C=C/c1ccco1)CC2=O (stereo unspecified)	none (no result: HP1b binding inh, L3MBTL1 block, JMJD2A Tudor inh, G9a inh, BAZ2B block)
COc1ccc2c(CC(=O)OCC(=O)Nc3cc(C)c(C)cc3[N+](=O)[O-])coc2c1	HP1b binding inh inconclusive, JMJD2A Tudor inh inconclusive, G9a inh 20µM, BAZ2B block inconclusive
Nc1ncc(Br)cc1Br	none
CC1CC(NC(=O)Cc2ccc(Br)cc2)CC(C)(C)C1 (stereo unspecified)	JMJD2A Tudor inh 40µM
O=c1cc(-c2ccc(F)cc2)nc(SCc2nc(-c3cccc(C(F)(F)F)c3)no2)[nH]1	none (no result: L3MBTL1 block, Sfp PPTase inh)
CCCC[C@@H]1CCCO[C@@](C(=O)NCc2ccc(S(C)(=O)=O)cc2)(C(F)(F)F)C1	none (no result: L3MBTL1 block, G9a inh, BAZ2B block)
COc1cc(S(=O)(=O)Nc2ccc(C)cc2)ccc1N=Cc1c(C)c(C#N)c(=O)n(C)c1O	G9a inh inconclusive
O=C(CSc1nc2ccccc2n1Cc1ccccc1)N/N=C/c1ccco1	Sfp PPTase inh inconclusive
Cc1sc(N)nc1-c1cccs1	G9a inh inconclusive
Cc1nc(Cl)cc(N/N=C/c2ccc(O)cc2O)n1	JMJD2A Tudor inh inconclusive, G9a inh inconclusive, BAZ2B block 35µM
COc1ccc(N2CCN(C(=O)Cc3c(C(=O)O)c(C)cn3C)CC2)cc1	none (no result: L3MBTL1 block, Sfp PPTase inh)
Nc1nc(-c2ccccc2)c(-c2ccccc2)s1	JMJD2A Tudor inh inconclusive, G9a inh 40µM
CCN(CC)S(=O)(=O)c1ccc2c(c1)[nH]c(=S)n2CC	Sfp PPTase inh 56µM, G9a inh 7.9µM (no result: BAZ2B block)
CC(=O)C1=C(C)NC(SCC(=O)c2ccc(Cl)cc2)=C(C#N)C1CC(C)C (stereo unspecified)	JMJD2A Tudor inh inconclusive, Sfp PPTase inh 13µM, G9a inh 0.79µM, BAZ2B block inconclusive (no result: L3MBTL1 block)

Screening data as filed in PubChem.
